This is an account of results in PubChem BioAssay (NCATS).

Unmarked numbers belong to inactive results. Results filed as inconclusive are left out. Calls of active or inactive are those of the source. Unless noted, the call rests on the fitted dose curve; in most records, active means well fitted curve in the direction sought with a large enough effect; inconclusive means small, poorly fitted or top-dose-only effect, or another doubt; inactive means no such curve, though single readings can be large; an effect the other way counts as inactive or inconclusive.

Assay [1] deals with Lysosomal acid glucosylceramidase (Homo sapiens) (UniProt P04062). Put plainly: Glucocerebrosidase-p2 (AID 348; in the data active means potency below about 10 µM; further: potency means the concentration at half of the fitted maximal effect). The note with it: purified GBA, blue fluorogenic substrate, 40 min. The gist of the method:
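Normal human glucocerebrosidase (0.2 nM) with blue fluorogenic substrate (80 uM final) in citrate/phosphate pH 5.9 with 10mM sodium taurocholate, 0.01% tween-20; 40 min RT, NaOH/glycine stop; fluorescence Ex 365/Em 440; AC50 from a titration from 0.6 nM upwards.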

Assay [2] deals with Glucocorticoid receptor (Homo sapiens) (UniProt P04150). Put plainly: GR-GFP Redistribution (AID 450;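 active means compounds whose dose series gives a full or clear partial fitted curve of increased nuclear translocation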; further: potency means the concentration at half of the fitted maximal effect). The note with it: U2OS GR-GFP nuclear translocation, laser cytometry, 2 h.
For assay [3] the target is unchanged. The assay is described as follows: GR-EFC Redistribution (AID 451; calls by dose curve; further: potency means the concentration at half of the fitted maximal effect). The note with it: CHO-K1 GR-EFC translocation, beta-gal luminescence, 2 h. The gist of the method:
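Translocation of GR-ED fusion to nuclear EA restores b-gal, read by luminescence after 1 h room-temperature detection. Engineered CHO-K1 biosensor cells, 1,000/well, exposed 2 h at 37 C to titrations up to 46 uM final.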

In assay [4] the target is Mitogen-activated protein kinase 10 (Mus musculus) (UniProt Q61831). The assay is described as follows: JNK3 AlphaScreen Assay (AID 530; active means well fitted curve in either direction with a large enough effect, not every such curve was filed as active;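 further: kinase came from lysate of stimulated human HepG2 cells; signal reports phosphorylation of biotinylated GST-cJun 1-79 at Ser73 with 10 µM ATP; on the % scale 0 is the no-effect control and ±100 the full control effect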). The note with it: JNK3 lysate, c-Jun phosphorylation; series mostly up to 57.1 µM. In a few lines:
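Kinase buffer: 20 mM Tris-HCl pH 7.6, 10 mM MgCl2, 1 mM DTT, 0.1 mM Na3VO4, 0.01% Tween-20; ATP 10 uM. Substrate biotin-GST-cJun(1-79), enzyme from activated HepG2 lysates. Detection by Ser73 phospho-antibody AlphaScreen.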

The target in assay [5] is 3',5'-cyclic-AMP phosphodiesterase 4B (Homo sapiens) (UniProt Q07343). Put plainly: qHTS Assay for Inhibitors of PDE-IV (AID 607; active means well fitted activation curve with a large enough effect in the main read-out, with a control signal flat, not every such curve was filed as active; further: % of control where 0% means no effect). The note with it: HEK293 ACTOne CNG channel cells, membrane potential fluorescence; series mostly up to 22.9 µM. In a few lines: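 Cell-based read-out of cAMP via a modified cyclic nucleotide-gated channel and membrane potential dye (535/590 nm) in HEK293 cells expressing PDE4 endogenously. Compounds tested up to 22.9 uM final; 100 uM RO 20-1724 reference.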
In general terms: qHTS replaces the single test concentration by a dilution series.

Assay [6] has as its target Cytochrome P450 3A4 (Homo sapiens) (UniProt P08684). The assay is described as follows: qHTS Assay for Inhibitors and Substrates of Cytochrome P450 3A4 (AID 884). Further: nearly all actives have a fitted effect of over 50% in size. Further: potency means the concentration at half of the fitted maximal effect. The note with it: recombinant CYP3A4, Luciferin-PPXE luminescence; series mostly up to 57.1 µM. In a few lines:
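Luminescent readout of luciferin produced by CYP3A4 (20 nM) dealkylation of Luciferin-PPXE, 25 uM (its KM). NADPH-driven reaction ran 60 min at RT after 10 min compound preincubation; data scaled to 57 uM ketoconazole as 100% inhibition.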

For assay [7] the target is unchanged. Put plainly: qHTS Assay for Activators of Cytochrome P450 3A4 (AID 885). Further: nearly all actives have a fitted effect of over 65% in size. Further: potency means the concentration at half of the fitted maximal effect. The note with it: recombinant CYP3A4, Luciferin-PPXE luminescence, 60 min; series mostly up to 57.1 µM. In a few lines: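 Luminescent readout of luciferin formed from 25 uM Luciferin-PPXE (KM level) by 20 nM CYP3A4 in 200 mM KPO4, with 60 min NADPH-driven reaction at room temperature after 10 min compound exposure. Ketoconazole (57 uM) defined 100% inhibition.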

Assay [8] deals with Dual specificity protein kinase CLK4 (Homo sapiens) (UniProt Q9HAZ1). Put plainly: qHTS Assay for Inhibitors of CDC-like Kinase 4 (ADP-Glo Assay) (AID 1771). Further: nearly all actives have a fitted effect of over 70% in size. Further: potency means the concentration at half of the fitted maximal effect. The note with it: recombinant CLK4, ADP-Glo luminescence; series mostly up to 80 µM. In a few lines: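 25 nM Clk4, 100 uM RS peptide, 1 uM ATP (final); 2 mM MgCl2, 0.5 mM EGTA, 2.5 mM DTT, 0.01% Triton X-100; 1 hr RT. ADP-Glo readout: ATP depletion 45 min, conversion/luciferase 30 min, luminescence.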

Assay [9] has the same target. The assay is described as follows: qHTS Assay for Inhibitors of CDC-like Kinase 4 (ADP-FP Assay) (AID 1795). Further: on the % scale 0 is the no-effect control and ±100 the full control effect; nearly all actives have a fitted effect of over 60% in size. The note with it: Transcreener ADP fluorescence polarization; series mostly up to 50 µM. In a few lines:
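Recombinant human Clk4 (6.25 nM) phosphorylated RS repeat peptide (100 uM) with 1 uM ATP in Tris pH 7.5/MgCl2/EGTA/DTT/Triton buffer for one hour. ADP was quantified by Transcreener competitive fluorescence polarization against an ADP calibration curve.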

The target of assay [10] is Ubiquitin carboxyl-terminal hydrolase 1 (Homo sapiens) (UniProt O94782). Put plainly: Inhibitors of USP1/UAF1: Pilot qHTS (AID 504865).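 Further: rhodamine fluorescence freed from ubiquitin-rhodamine substrate followed over time; top concentration of the series differs between compounds; on the % scale 0 is the no-effect control and ±100 the full control effect; nearly all actives have a fitted effect of over 35% in size.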 The note with it: purified USP1/UAF1, Ub-rhodamine cleavage fluorescence; series mostly up to 54.9 µM. The gist of the method:
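USP1/UAF1 complex (1nM) preincubated with compound 15 min at room temperature, then Ub-Rho substrate (150nM final) added. Fluorescence read kinetically at 480/540 nm, 6 reads every 60 seconds. Buffer: 50mM HEPES pH 7.8, 0.5mM EDTA, 0.1 mg/ml BSA, 1mM TCEP, 0.01% Tween-20.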

Assay [11] can be described thus: Primary qHTS for small molecule stabilizers of the endoplasmic reticulum resident proteome: Secreted ER Calcium Modulated Protein (SERCaMP) assay (AID 1508630). Further: on the % scale 0 is the no-effect control and ±100 the full control effect. The note with it: SH-SY5Y GLuc-SERCaMP (Gaussia luciferase released on ER calcium loss) secretion, thapsigargin, luminescence; series mostly up to 38.4 µM. The gist of the method: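 The SH-SY5Y reporter protocol was run at 3 concentrations up to 38.3 uM (primary) or 11 concentrations (follow-up): 16 h compound, 100 nM thapsigargin for 4 h, then extracellular luciferase luminescence.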

A short description of assay [12]: AP1 Signaling Pathway (AID 357; active means well fitted curve in either direction with a large enough effect, not every such curve was filed as active; further: on the % scale 0 is the no-effect control and ±100 the full control effect). The note with it: ME-180 AP-1-bla reporter, EGF-induced, beta-lactamase ratio, 5 h; at 7.69 µM (top of the series) unless noted. In a few lines: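 AP-1-bla ME-180 cells, Opti-MEM + 0.5% dialyzed FBS, plated overnight 37 °C. Cpd titration + EC50 EGF, 5 h 37 °C. CCF4 2.5 h RT; ex 405, em 460/530 ratio → %activity, AC50.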
Assay [13] is described as follows: NFAT Signaling Pathway (AID 444; active means well fitted curve in either direction with a large enough effect, not every such curve was filed as active;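 further: carbachol stimulus at about its EC50 of 1 µM final; on the % scale 0 is the no-effect control and ±100 the full control effect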). The note with it: Jurkat NFAT-bla M1, carbachol, beta-lactamase ratio, 5 h; at 7.69 µM (top of the series) unless noted. In a few lines:
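Read-out: CCF4 FRET ratio (460 nm/530 nm) after 1 h RT dye loading, used for %activity and AC50 from titration series. Cells: Jurkat NFAT-β-lactamase/M1 line, treated with compound plus 1 uM carbachol for 5 h, 37 °C.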

Assay [14] can be described thus: Stat Signaling Pathway (AID 446; active means well fitted curve in either direction with a large enough effect, not every such curve was filed as active). The note with it: ME-180 SIE beta-lactamase reporter, IL-6 stimulated, 5 h; at 7.69 µM (top of the series) unless noted. The gist of the method: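 FRET read-out (405 nm excitation, 460/530 nm emission) of a beta-lactamase reporter under a STAT-inducible element in ME-180 cervical carcinoma cells. Cells with compound receive 40 pM IL-6 for 5 h. Values are normalised to AC90 stimulation and AC90 JAK-inhibitor controls.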

In assay [15] the target is Cytochrome P450 1A2 (Homo sapiens) (UniProt P05177). The assay is described as follows: p450-cyp1a2 (AID 410; calls by dose curve; further: potency means the concentration at half of the fitted maximal effect). The note with it: recombinant CYP1A2, luciferin-ME demethylation, luminescence; series mostly up to 57 µM. In a few lines:
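20nM CYP1A2, 100uM Luciferin-ME (=Km), 100mM KPO4; cpd 10 min RT; +NADPH regen, 60 min RT; stop/detect 20 min; luminescence. Normalized to furafylline 57 uM = full inhibition.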

For assay [16], the target named is Cytochrome P450 2C19 (Homo sapiens) (UniProt P33261). Put plainly: qHTS Assay for Inhibitors and Substrates of Cytochrome P450 2C19 (AID 899). Further: potency means the concentration at half of the fitted maximal effect; nearly all actives have a fitted effect of over 60% in size. The note with it: recombinant CYP2C19, luciferin-H EGE luminescence; series mostly up to 57.1 µM. The gist of the method:
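5nM enzyme + 10uM Luciferin-H EGE (=KM), 50mM KPO4; cpd pin-transferred, 10 min 37C; NADPH regen, 60 min 37C; stopped w/ luciferin detection reagent, 20 min; luminescence. Normalized to 57uM ketoconazole (AC100).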

The nature of assay [17]: qHTS Assay for Identification of Small Molecule Agonists for Hypoxia Response Element Signaling Pathway (AID 914; active means well fitted activation curve with a large enough effect in the signal ratio, with a control signal flat, not every such curve was filed as active; the % refers to the signal ratio; further: % of control where 0% means no effect). The note with it: ME-180 (cervical carcinoma) HRE-bla reporter, beta-lactamase ratio, CoCl2, 17 h; activation: active compounds read high. In a few lines:
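Cells were plated overnight, pin-dosed with compound in a titration series, co-stimulated with EC50 CoCl2 and incubated 17 hours at 37 degrees Celsius. CCF4 substrate was then loaded, and AC50 values came from the 460nm/530nm ratio.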

Chain of 3',5'-cyclic-AMP phosphodiesterase 4B (Homo sapiens) (Q07343 whole entry, looked up): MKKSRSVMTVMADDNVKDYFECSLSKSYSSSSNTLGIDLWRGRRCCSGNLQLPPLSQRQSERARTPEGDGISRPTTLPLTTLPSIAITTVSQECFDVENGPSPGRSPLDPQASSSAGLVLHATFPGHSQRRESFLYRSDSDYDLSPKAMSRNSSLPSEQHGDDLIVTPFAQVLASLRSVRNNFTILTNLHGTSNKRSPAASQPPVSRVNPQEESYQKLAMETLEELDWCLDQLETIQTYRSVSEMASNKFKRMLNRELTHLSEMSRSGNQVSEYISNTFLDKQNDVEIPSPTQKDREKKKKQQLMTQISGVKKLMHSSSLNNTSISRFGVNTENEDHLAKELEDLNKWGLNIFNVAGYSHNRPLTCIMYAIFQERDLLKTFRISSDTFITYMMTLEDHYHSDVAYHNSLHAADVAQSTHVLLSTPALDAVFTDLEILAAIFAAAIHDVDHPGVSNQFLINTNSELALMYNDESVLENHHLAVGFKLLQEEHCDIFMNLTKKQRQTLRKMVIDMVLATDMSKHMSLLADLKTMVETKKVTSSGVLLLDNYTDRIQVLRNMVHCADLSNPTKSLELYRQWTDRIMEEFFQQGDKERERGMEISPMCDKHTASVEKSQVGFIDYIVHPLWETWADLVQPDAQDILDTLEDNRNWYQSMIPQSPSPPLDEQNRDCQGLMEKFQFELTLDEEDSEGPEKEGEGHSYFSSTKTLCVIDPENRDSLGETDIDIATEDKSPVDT
Chain of Dual specificity protein kinase CLK4 (Homo sapiens) (Q9HAZ1 whole entry, looked up): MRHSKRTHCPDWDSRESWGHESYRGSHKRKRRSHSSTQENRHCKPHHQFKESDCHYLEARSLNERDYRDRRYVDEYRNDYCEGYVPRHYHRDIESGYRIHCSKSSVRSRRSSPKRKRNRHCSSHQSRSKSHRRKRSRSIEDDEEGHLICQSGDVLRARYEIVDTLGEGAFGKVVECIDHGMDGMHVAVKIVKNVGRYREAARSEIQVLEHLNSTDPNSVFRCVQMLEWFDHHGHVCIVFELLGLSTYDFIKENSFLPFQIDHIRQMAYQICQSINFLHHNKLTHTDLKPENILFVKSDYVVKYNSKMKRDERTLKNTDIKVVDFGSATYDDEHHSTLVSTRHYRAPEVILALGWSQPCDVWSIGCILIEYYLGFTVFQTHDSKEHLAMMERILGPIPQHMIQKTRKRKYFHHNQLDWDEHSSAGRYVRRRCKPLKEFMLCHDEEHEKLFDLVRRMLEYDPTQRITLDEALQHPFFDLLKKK
Chain of Cytochrome P450 1A2 (Homo sapiens) (P05177 whole entry, looked up): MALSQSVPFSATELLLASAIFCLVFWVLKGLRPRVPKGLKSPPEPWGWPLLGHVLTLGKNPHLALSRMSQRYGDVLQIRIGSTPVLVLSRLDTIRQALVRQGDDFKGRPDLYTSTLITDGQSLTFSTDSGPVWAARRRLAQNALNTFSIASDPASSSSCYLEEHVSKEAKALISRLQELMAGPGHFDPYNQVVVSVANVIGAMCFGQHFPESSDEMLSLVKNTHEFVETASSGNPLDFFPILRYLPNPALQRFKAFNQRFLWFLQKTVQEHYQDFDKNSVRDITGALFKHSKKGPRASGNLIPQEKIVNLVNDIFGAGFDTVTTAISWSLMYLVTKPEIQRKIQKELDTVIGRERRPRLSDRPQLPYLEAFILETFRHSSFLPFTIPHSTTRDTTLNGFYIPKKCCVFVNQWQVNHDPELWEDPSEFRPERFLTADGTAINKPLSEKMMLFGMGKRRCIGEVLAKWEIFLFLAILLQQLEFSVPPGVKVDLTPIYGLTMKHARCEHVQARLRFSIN
Chain of Ubiquitin carboxyl-terminal hydrolase 1 (Homo sapiens) (O94782 whole entry, looked up): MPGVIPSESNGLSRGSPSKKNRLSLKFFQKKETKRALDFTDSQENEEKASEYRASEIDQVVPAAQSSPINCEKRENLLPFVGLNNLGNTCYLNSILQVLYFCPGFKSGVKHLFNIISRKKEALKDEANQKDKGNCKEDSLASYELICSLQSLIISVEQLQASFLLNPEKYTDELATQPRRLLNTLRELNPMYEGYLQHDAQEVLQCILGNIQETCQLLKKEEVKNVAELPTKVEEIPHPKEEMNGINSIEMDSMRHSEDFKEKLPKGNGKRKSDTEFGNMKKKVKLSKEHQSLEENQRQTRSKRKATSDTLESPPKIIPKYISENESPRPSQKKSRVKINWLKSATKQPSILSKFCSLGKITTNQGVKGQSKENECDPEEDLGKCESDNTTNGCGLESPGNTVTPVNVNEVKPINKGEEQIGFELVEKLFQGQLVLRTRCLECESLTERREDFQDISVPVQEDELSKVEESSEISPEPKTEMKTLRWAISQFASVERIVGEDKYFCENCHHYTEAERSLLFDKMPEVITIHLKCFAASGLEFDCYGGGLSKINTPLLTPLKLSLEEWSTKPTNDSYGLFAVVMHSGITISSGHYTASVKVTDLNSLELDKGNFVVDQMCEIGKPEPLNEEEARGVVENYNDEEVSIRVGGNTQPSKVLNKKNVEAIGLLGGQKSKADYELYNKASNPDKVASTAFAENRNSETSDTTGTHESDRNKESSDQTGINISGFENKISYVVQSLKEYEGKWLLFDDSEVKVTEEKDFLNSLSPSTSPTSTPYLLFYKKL
Chain of Lysosomal acid glucosylceramidase (Homo sapiens) (P04062 whole entry, looked up): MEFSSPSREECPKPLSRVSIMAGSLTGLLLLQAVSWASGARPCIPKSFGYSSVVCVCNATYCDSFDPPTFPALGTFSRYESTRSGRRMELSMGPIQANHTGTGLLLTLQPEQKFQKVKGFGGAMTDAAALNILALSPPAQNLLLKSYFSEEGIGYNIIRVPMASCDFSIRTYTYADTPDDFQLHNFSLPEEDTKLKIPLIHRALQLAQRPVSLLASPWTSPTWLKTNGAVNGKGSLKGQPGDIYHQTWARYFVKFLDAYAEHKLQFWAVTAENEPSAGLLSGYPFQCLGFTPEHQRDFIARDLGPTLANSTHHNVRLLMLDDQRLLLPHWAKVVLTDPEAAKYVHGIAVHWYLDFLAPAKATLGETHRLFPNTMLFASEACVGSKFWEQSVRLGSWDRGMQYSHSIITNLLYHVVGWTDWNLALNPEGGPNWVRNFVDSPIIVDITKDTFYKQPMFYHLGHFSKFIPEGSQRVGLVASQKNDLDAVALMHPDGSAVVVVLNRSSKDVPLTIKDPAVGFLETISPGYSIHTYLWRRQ
Chain of Glucocorticoid receptor (Homo sapiens) (P04150 whole entry, looked up): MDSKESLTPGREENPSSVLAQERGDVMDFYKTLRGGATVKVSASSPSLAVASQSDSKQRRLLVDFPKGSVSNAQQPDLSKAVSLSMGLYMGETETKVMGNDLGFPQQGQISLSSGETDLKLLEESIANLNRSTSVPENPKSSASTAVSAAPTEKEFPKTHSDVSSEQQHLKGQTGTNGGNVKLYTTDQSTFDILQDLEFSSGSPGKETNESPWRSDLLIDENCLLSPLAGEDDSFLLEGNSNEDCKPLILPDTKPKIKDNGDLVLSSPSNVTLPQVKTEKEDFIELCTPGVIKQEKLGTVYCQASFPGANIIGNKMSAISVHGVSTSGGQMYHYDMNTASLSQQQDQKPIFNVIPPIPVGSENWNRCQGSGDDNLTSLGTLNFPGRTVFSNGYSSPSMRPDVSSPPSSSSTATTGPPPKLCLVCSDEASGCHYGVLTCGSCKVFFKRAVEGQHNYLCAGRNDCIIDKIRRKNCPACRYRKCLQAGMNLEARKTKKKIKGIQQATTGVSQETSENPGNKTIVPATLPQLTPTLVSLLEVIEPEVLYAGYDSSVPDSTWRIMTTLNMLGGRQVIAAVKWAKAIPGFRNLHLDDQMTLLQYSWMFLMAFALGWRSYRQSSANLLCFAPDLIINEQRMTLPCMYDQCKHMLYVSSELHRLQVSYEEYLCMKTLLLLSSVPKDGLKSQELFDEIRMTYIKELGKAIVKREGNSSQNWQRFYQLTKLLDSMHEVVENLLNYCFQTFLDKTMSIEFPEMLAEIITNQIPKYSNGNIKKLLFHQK
Chain of Cytochrome P450 3A4 (Homo sapiens) (P08684 whole entry, looked up): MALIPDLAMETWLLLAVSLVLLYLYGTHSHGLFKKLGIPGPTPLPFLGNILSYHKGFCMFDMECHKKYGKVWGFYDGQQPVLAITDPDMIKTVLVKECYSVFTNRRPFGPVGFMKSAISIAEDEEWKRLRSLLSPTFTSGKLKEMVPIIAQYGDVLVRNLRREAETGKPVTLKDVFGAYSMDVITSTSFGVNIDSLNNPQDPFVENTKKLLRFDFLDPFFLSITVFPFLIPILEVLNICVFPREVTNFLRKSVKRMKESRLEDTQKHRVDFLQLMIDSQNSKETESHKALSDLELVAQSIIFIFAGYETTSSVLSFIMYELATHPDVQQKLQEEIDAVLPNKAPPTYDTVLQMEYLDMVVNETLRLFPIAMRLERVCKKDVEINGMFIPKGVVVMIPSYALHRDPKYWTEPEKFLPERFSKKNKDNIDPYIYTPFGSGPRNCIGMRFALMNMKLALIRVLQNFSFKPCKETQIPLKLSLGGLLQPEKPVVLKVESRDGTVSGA
Chain of Cytochrome P450 2C19 (Homo sapiens) (P33261 whole entry, looked up): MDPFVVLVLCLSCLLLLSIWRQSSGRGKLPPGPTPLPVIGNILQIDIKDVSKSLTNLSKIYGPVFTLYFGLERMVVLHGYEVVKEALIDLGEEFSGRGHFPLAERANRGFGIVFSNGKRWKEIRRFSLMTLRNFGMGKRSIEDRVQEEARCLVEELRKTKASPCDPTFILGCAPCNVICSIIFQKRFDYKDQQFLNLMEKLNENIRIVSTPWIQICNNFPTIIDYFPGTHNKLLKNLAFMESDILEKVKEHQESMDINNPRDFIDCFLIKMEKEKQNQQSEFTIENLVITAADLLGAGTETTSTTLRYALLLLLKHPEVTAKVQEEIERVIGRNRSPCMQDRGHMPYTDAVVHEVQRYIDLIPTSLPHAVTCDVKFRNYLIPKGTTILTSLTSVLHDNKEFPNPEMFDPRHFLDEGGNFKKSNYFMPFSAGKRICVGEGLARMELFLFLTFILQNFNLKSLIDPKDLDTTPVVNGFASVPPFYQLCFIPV

In the case of `CN1CCN(c2ncc3nc(-c4ccc(Cl)cc4)c(=O)n(C)c3n2)CC1`, the Potency in [1] was > 11.4 µM; in assay [2], > 9.22 µM; in [3], > 46 µM; in assay [7], 12.6 µM (active). Further, the Potency result in [4], in assay [5], in [6], in assay [8], in assay [9] and in [10] was “inactive” each time. The outcome in assay [11] was inactive.

On to `COCCn1c(=O)c(C)nc2cnc(OC)nc21`, for which the Potency was > 11.4 µM in [1], > 9.22 µM in assay [2] and > 46 µM in [3]. The activity change, negative = inhibition in assay [12] was -9.91%; in assay [13], 5.14%. The activity, negative = inhibition in [14] was -16.1%. In addition, the Potency result in assay [4], in [5], in [7], in assay [8], in [9] and in [10] was “inactive” each time. In addition, the result in [11] was inactive.

Consider `Cc1nc2cnc(N(C)C)nc2n(CCc2ccccc2)c1=O`, for which the Potency in assay [1] was > 11.4 µM; in assay [15], 1.26 µM (active); in [2], > 9.22 µM; in assay [3] it was > 46 µM; in assay [16], 0.631 µM (active); in assay [8] it was 35.5 µM (active). In addition, the activity change, negative = inhibition in [12] was -5.39%; in [13] it was -14.5%. In addition, the Potency entry in assay [4], in assay [7], in [9] and in assay [10] was “inactive” throughout. Besides, the result in assay [11] was inactive.

Regarding `CN(C)c1ccc(-c2cncnc2NCc2cccnc2)cc1`, the Potency was > 11.4 µM in [1]; 1 µM (active) in assay [15]; > 46 µM in [2]; > 46 µM in assay [3]; 0.631 µM (active) in assay [6]; 0.0316 µM (active) in assay [16]. For the same compound, the activity change, negative = inhibition in [12] was -12.4%; in assay [13], 8.27%. In assay [14], the activity, negative = inhibition is -10%. In addition, the Potency entry in [4], in assay [5], in assay [7], in assay [9] and in assay [10] was “inactive” throughout. Also, in assay [17], the activation is 1.46%. Besides, in assay [11], the outcome was inactive.

Regarding `CC(=O)NCCNc1nc(-c2cccc(NS(C)(=O)=O)c2)nc2ccccc12`, the Potency in [1] is > 11.4 µM; in assay [15], 15.8 µM (active); in [2] it was > 46 µM; in assay [3], > 46 µM. In addition, the activity change, negative = inhibition in [12] is -17.6%; in assay [13], -1.12%. In addition, in [14], the activity, negative = inhibition was -3.86%. The Potency entry in assay [4], in assay [5], in assay [7], in assay [9] and in assay [10] was “inactive” each time. Also, the result in assay [11] was inactive.

Take `Cc1ccccc1-c1cc(NCc2cccnc2)ncn1`: the Potency in assay [1] was > 11.4 µM; in [15], 3.98 µM (active); in [2], > 46 µM; in [3], > 46 µM. In addition, the activity change, negative = inhibition in [12] is 6.3%; in [13], 2.72%. For the same compound, the activity, negative = inhibition in [14] was -6.88%. In addition, the Potency result in [4], in [5], in assay [7], in [9] and in assay [10] was “inactive” in each case. Besides, the result in [11] was inactive.
